# Target: PUM1 PUF domain R3-ACR (Homo sapiens, UniProt Q14671 828-1176, C935A;R936C;Q939R)
# Experiment: yeast three-hybrid, YBZ-1, SC-Leu-His + 0.5 mM 3-AT, 4 days
# Conditions: tags: N-Gal4 AD-HA kept; label: inside an RPR1-promoter hybrid RNA with tandem MS2 sites; ssRNA
# Method in brief: (§1)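 Pumilio-1 PUF domain libraries, randomized at the three base-contacting residues of each repeat, were co-expressed with matching RNA elements from a centromeric plasmid in strain YBZ-1, which carries a LexA–MS2 coat fusion and a HIS3 reporter. Transformants grew for four days on SC-Leu (input) or on SC-Leu-His + 0.5 mM 3-AT (selection), and the repeat regions were PCR-amplified and Illumina-sequenced. The interaction score is the log change in variant frequency from input to selection. That logarithm is base 2, with a pseudocount of 1 where a variant was absent.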
row,Sequence,binding signal
1,GGCUAGAACUAGUGGAUCCCCCGGCGCCCGGCGGCUCGAGCCCGGGUAAGUGUAAGUAGUCUGCAUGCCGCCGGGCGCCAUGCCUGCAGGUCGACUCUAGAAAACAUG,4.11 log2 enrichment (interaction score)
2,GGCUAGAACUAGUGGAUCCCCCGGCGCCCGGCGGCUCGAGCCCGGGUAAGUGUAAAUAGUCUGCAUGCCGCCGGGCGCCAUGCCUGCAGGUCGACUCUAGAAAACAUG,0.84 log2 enrichment (interaction score)
3,GGCUAGAACUAGUGGAUCCCCCGGCGCCCGGCGGCUCGAGCCCGGGUAAGUGUAAUUAGUCUGCAUGCCGCCGGGCGCCAUGCCUGCAGGUCGACUCUAGAAAACAUG,3.08 log2 enrichment (interaction score)

# Target: PUM1 PUF domain R5-GRN (Homo sapiens, UniProt Q14671 828-1176, C1007G;Q1011N)
# Experiment: as above
# Conditions: tags: N-Gal4 AD-HA kept; label: inside an RPR1-promoter hybrid RNA with tandem MS2 sites; ssRNA
# Method in brief: as §1
row,Sequence,binding signal
1,GGCUAGAACUAGUGGAUCCCCCGGCGCCCGGCGGCUCGAGCCCGGGUAAGUGUUAAUAGUCUGCAUGCCGCCGGGCGCCAUGCCUGCAGGUCGACUCUAGAAAACAUG,3.83 log2 enrichment (interaction score)
2,GGCUAGAACUAGUGGAUCCCCCGGCGCCCGGCGGCUCGAGCCCGGGUAAGUGUCAAUAGUCUGCAUGCCGCCGGGCGCCAUGCCUGCAGGUCGACUCUAGAAAACAUG,1.4 log2 enrichment (interaction score)
3,GGCUAGAACUAGUGGAUCCCCCGGCGCCCGGCGGCUCGAGCCCGGGUAAGUGUAAAUAGUCUGCAUGCCGCCGGGCGCCAUGCCUGCAGGUCGACUCUAGAAAACAUG,3.37 log2 enrichment (interaction score)
4,GGCUAGAACUAGUGGAUCCCCCGGCGCCCGGCGGCUCGAGCCCGGGUAAGUGUGAAUAGUCUGCAUGCCGCCGGGCGCCAUGCCUGCAGGUCGACUCUAGAAAACAUG,2.92 log2 enrichment (interaction score)

# Target: PUM1 PUF domain R4-EYA (Homo sapiens, UniProt Q14671 828-1176, N971E;H972Y;Q975A)
# Experiment: as above
# Conditions: tags: N-Gal4 AD-HA kept; label: inside an RPR1-promoter hybrid RNA with tandem MS2 sites; ssRNA
# Method in brief: as §1
row,Sequence,binding signal
1,GGCUAGAACUAGUGGAUCCCCCGGCGCCCGGCGGCUCGAGCCCGGGUAAGUGUACAUAGUCUGCAUGCCGCCGGGCGCCAUGCCUGCAGGUCGACUCUAGAAAACAUG,0.75 log2 enrichment (interaction score)
2,GGCUAGAACUAGUGGAUCCCCCGGCGCCCGGCGGCUCGAGCCCGGGUAAGUGUAUAUAGUCUGCAUGCCGCCGGGCGCCAUGCCUGCAGGUCGACUCUAGAAAACAUG,3.44 log2 enrichment (interaction score)
3,GGCUAGAACUAGUGGAUCCCCCGGCGCCCGGCGGCUCGAGCCCGGGUAAGUGUAAAUAGUCUGCAUGCCGCCGGGCGCCAUGCCUGCAGGUCGACUCUAGAAAACAUG,2.34 log2 enrichment (interaction score)
